According to PubChem BioAssay AID1159580 (chemical genetic matrix, 2015):
The whole screen tested about 5,500 compounds, of which about 2,000 (36%) were called active. About 18% were inconclusive and are not listed. Rule as the data show it: active = normalized growth mostly below about 0.91 (no sharp cut-off); inconclusive = no clear call, values can overlap the other calls; inactive = mostly above about 0.92. This is one part of the list.

Test: chemical genetic growth profiling, strain panel (AID 1159580);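 also: tested at 20 µM; growth read once vehicle control cultures reached saturation at 30 °C; 1 = growth at the plate median or of vehicle wells; lower values mean less growth of the strain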
Conditions: growth OD

Measured: normalized growth

CCOC(=O)[C@H](CCc1ccccc1)N[C@@H](C)C(=O)N1[C@H](C(=O)O)C[C@@H]2CCC[C@@H]21
inactive: S. cerevisiae deletion strains, locus YJR075W, strain HOC1, hits give low values 0.998 | S. cerevisiae deletion strains, locus YKL009W, strain mrt4, hits give low values 1.01 | S. cerevisiae deletion strains, locus YKL068W, hits give low values 1.02 | S. cerevisiae deletion strains, locus YKL085W, strain MDH1 (second series), hits give low values 1.02 | S. cerevisiae deletion strains, locus YKL085W, strain MDH1, hits give low values 1.02 | S. cerevisiae deletion strains, locus YKL160W, strain elf1, hits give low values 0.981 | S. cerevisiae deletion strains, locus YKL190W, strain CNB1, hits give low values 1.01 | S. cerevisiae deletion strains, locus YKR001C, strain vps1, hits give low values 1.02 | S. cerevisiae deletion strains, locus YKR026C, strain gcn3, hits give low values 0.98 | S. cerevisiae deletion strains, locus YKR091W, strain srl3, hits give low values 0.985 | S. cerevisiae deletion strains, locus YLL001W, strain dnm1, hits give low values 0.989 | S. cerevisiae deletion strains, locus YLL026W, hits give low values 0.991 | S. cerevisiae deletion strains, locus YLL041C, strain sdh2, hits give low values 0.982 | S. cerevisiae deletion strains, locus YLR027C, strain aat2, hits give low values 0.992 | S. cerevisiae deletion strains, locus YLR039C, strain RIC1, hits give low values 1.06 | S. cerevisiae deletion strains, locus YLR058C, strain SHM2, hits give low values 1.01 | S. cerevisiae deletion strains, locus YLR102C, strain apc9, hits give low values 1.02 | S. cerevisiae deletion strains, locus YLR113W, strain HOG1, hits give low values 0.98 | S. cerevisiae deletion strains, locus YLR221C, strain rsa3, hits give low values 1 | S. cerevisiae deletion strains, locus YLR258W, strain gsy2, hits give low values 0.991 | S. cerevisiae deletion strains, locus YLR262C, strain YPT6 (second series), hits give low values 0.967 | S. cerevisiae deletion strains, locus YLR262C, strain YPT6, hits give low values 1.08 | S. cerevisiae deletion strains, locus YLR268W, strain sec22, hits give low values 1.02 | S. cerevisiae deletion strains, locus YLR320W, strain mms22, hits give low values 0.975 | S. cerevisiae deletion strains, locus YLR330W, strain CHS5, hits give low values 1.01 | S. cerevisiae deletion strains, locus YLR342W, strain FKS1 (second series), hits give low values 1.02 | S. cerevisiae deletion strains, locus YLR342W, strain FKS1, hits give low values 0.989 | S. cerevisiae deletion strains, locus YLR357W, strain rsc2, hits give low values 0.978 | S. cerevisiae deletion strains, locus YLR370C, strain arc18, hits give low values 0.98 | S. cerevisiae deletion strains, locus YLR371W, strain rom2, hits give low values 1.01 | S. cerevisiae deletion strains, locus YLR384C, strain iki3, hits give low values 0.984 | S. cerevisiae deletion strains, locus YLR418C, strain cdc73, hits give low values 1.06 | S. cerevisiae deletion strains, locus YML016C, strain PPZ1, hits give low values 1.02 | S. cerevisiae deletion strains, locus YML032C, strain rad52, hits give low values 1.02 | S. cerevisiae deletion strains, locus YML120C, strain ndi1, hits give low values 0.993 | S. cerevisiae deletion strains, locus YML124C, strain tub3, hits give low values 1.02 | S. cerevisiae deletion strains, locus YMR058W, strain fet3, hits give low values 0.99 | S. cerevisiae deletion strains, locus YMR078C, strain ctf18, hits give low values 1.03 | S. cerevisiae deletion strains, locus YMR125W, strain sto1, hits give low values 0.976 | S. cerevisiae deletion strains, locus YMR129W, hits give low values 0.979 | S. cerevisiae deletion strains, locus YMR205C, strain PFK2, hits give low values 0.981 | S. cerevisiae deletion strains, locus YMR223W, strain ubp8, hits give low values 1.02 | S. cerevisiae deletion strains, locus YMR231W, strain pep5, hits give low values 0.978 | S. cerevisiae deletion strains, locus YMR263W, strain SAP30, hits give low values 1.02 | S. cerevisiae deletion strains, locus YMR307W, strain GAS1, hits give low values 1.04 | S. cerevisiae deletion strains, locus YNL067W, strain RPL9B, hits give low values 1.01 | S. cerevisiae deletion strains, locus YNL071W, strain lat1, hits give low values 0.975 | S. cerevisiae deletion strains, locus YNL128W, strain TEP1, hits give low values 1 | S. cerevisiae deletion strains, locus YNL153C, strain GIM3, hits give low values 1.01 | S. cerevisiae deletion strains, locus YNL183C, strain NPR1, hits give low values 0.968 | S. cerevisiae deletion strains, locus YNL209W, strain ssb2, hits give low values 0.981 | S. cerevisiae deletion strains, locus YNL233W, strain BNI4, hits give low values 1 | S. cerevisiae deletion strains, locus YNL248C, strain rpa49, hits give low values 0.986 | S. cerevisiae deletion strains, locus YNL250W, strain rad50, hits give low values 1.03 | S. cerevisiae deletion strains, locus YNL271C, strain bni1, hits give low values 1.02 | S. cerevisiae deletion strains, locus YNL298W, strain CLA4, hits give low values 1.03 | S. cerevisiae deletion strains, locus YNL307C, strain MCK1, hits give low values 1.02 | S. cerevisiae deletion strains, locus YNL322C, strain KRE1 (second series), hits give low values 0.982 | S. cerevisiae deletion strains, locus YNL322C, strain KRE1, hits give low values 1.01 | S. cerevisiae deletion strains, locus YNR049C, strain mso1, hits give low values 0.985 | S. cerevisiae deletion strains, locus YNR052C, strain pop2, hits give low values 1.01 | S. cerevisiae deletion strains, locus YOL006C, strain TOP1, hits give low values 1.03 | S. cerevisiae deletion strains, locus YOL012C, strain htz1 1.2 | S. cerevisiae deletion strains, locus YOL147C, strain pex11, hits give low values 1.01 | S. cerevisiae deletion strains, locus YOR001W, strain rrp6, hits give low values 0.997 | S. cerevisiae deletion strains, locus YOR061W, strain CKA2, hits give low values 1.01 | S. cerevisiae deletion strains, locus YOR069W, strain VPS5, hits give low values 1 | S. cerevisiae deletion strains, locus YOR070C, strain gyp1, hits give low values 0.991 | S. cerevisiae deletion strains, locus YOR080W, strain dia2, hits give low values 0.982 | S. cerevisiae deletion strains, locus YOR083W, strain WHI5, hits give low values 0.984 | S. cerevisiae deletion strains, locus YOR106W, strain vam3, hits give low values 1.01 | S. cerevisiae deletion strains, locus YOR136W, strain idh2, hits give low values 1.02 | S. cerevisiae deletion strains, locus YOR144C, strain elg1, hits give low values 1.02 | S. cerevisiae deletion strains, locus YOR184W, strain ser1, hits give low values 1.03 | S. cerevisiae deletion strains, locus YOR231W, strain MKK1, hits give low values 0.983 | S. cerevisiae deletion strains, locus YOR265W, strain rbl2, hits give low values 0.979 | S. cerevisiae deletion strains, locus YOR270C, strain vph1, hits give low values 1.03 | S. cerevisiae deletion strains, locus YOR290C, strain snf2, hits give low values 0.988 | S. cerevisiae deletion strains, locus YOR316C, strain cot1, hits give low values 1.02 | S. cerevisiae deletion strains, locus YPL051W, strain arl3, hits give low values 0.987 | S. cerevisiae deletion strains, locus YPL055C, strain LGE1, hits give low values 1.02 | S. cerevisiae deletion strains, locus YPL078C, strain atp4, hits give low values 0.977 | S. cerevisiae deletion strains, locus YPL106C, strain sse1, hits give low values 0.988 | S. cerevisiae deletion strains, locus YPL240C, strain hsp82, hits give low values 0.984 | S. cerevisiae deletion strains, locus YPL241C, strain CIN2, hits give low values 0.999 | S. cerevisiae deletion strains, locus YPL256C, strain CLN2, hits give low values 0.973 | S. cerevisiae deletion strains, locus YPR119W, strain clb2, hits give low values 1.01 | S. cerevisiae deletion strains, locus YPR141C, strain kar3, hits give low values 1.03 | S. cerevisiae deletion strains, locus YPR163C, strain tif3, hits give low values 1.01 | S. cerevisiae deletion strains, locus YPR167C, strain met16, hits give low values 1.02 | S. cerevisiae deletion strains, strain wtn01, hits give low values 1.02 | S. cerevisiae strains, strain wild type, hits give low values 1.01
